From the supplement of paper PMC7057948, “A genome-wide approach for identification and characterisation of metabolite-inducible systems” (Nature Communications, 2020)

What was measured:
Conditions in all cases: inducer concentration 5 mM; 6 h; Cupriavidus necator H16; minimal medium + 0.4% gluconate
[1] = test system: AcoR/P_H16_RS19445 acetoin biosensor (pEH052); experiment: relative induction of RFP reporter vs primary effector (background-corrected); higher = stronger activation of the biosensor
Protocol: (§1)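 C. necator H16 strains, each carrying one of 21 transcription factor/inducible promoter–mRFP biosensor plasmids, were grown in minimal medium in 96-well plates (robotic platform). Each was exposed to 46 structurally or metabolically related compounds at 5 mM at 30 °C. OD-normalised RFP fluorescence was read 6 h later and expressed as relative induction (%) = 100 × (FL compound − FL uninduced)/(FL primary inducer − FL uninduced); mean of n=4.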

[2] = test system: AraC/P_araBAD L-arabinose biosensor (pEH176); experiment: as above
Protocol: as §1

[3] = test system: BenM/P_H16_RS09790 benzoate biosensor (pEH148); experiment: as above
Protocol: as §1

[4] = test system: FdsR/P_H16_RS03165 formate biosensor (pEH134); experiment: as above
Protocol: as §1

[5] = test system: GabR/P_H16_RS23655 GABA biosensor (pEH256); experiment: as above
Protocol: as §1

[6] = test system: HpdR/P_H16_RS18295 3-hydroxypropanoate biosensor (pEH010); experiment: as above
Protocol: as §1

[7] = test system: KynR/P_H16_RS14030 L-kynurenine biosensor (pEH136); experiment: as above
Protocol: as §1

[8] = test system: NahR/P_H16_RS08125 salicylate biosensor (pEH042); experiment: as above
Protocol: as §1

[9] = test system: OapR/P_H16_RS01330 beta-alanine biosensor (pEH147); experiment: as above
Protocol: as §1

[10] = test system: PcaQ/P_H16_RS30145 3,4-dihydroxybenzoate biosensor (pEH161); experiment: as above
Protocol: as §1

[11] = test system: PhgR/P_H16_RS05530 phenylglyoxylate biosensor (pEH155); experiment: as above
Protocol: as §1

[12] = test system: PhhR/P_H16_RS18365 L-phenylalanine biosensor (pEH137); experiment: as above
Protocol: as §1

[13] = test system: SauR/P_H16_RS13695 sulfonatoacetate biosensor (pEH157); experiment: as above
Protocol: as §1

[14] = test system: TtdR/P_H16_RS10665 tartrate biosensor (pEH083); experiment: as above
Protocol: as §1

[15] = test system: XdhR/P_H16_RS05055 xanthine biosensor (pEH154); experiment: as above
Protocol: as §1

[16] = test system: heterologous inducible system pEH002 (rhamnose/acrylate/cumate/itaconate set); experiment: as above
Protocol: as §1

[17] = test system: heterologous inducible system pEH020 (rhamnose/acrylate/cumate/itaconate set); experiment: as above
Protocol: as §1

[18] = test system: heterologous inducible system pEH040 (rhamnose/acrylate/cumate/itaconate set); experiment: as above
Protocol: as §1

[19] = test system: heterologous inducible system pEH086 (rhamnose/acrylate/cumate/itaconate set); experiment: as above
Protocol: as §1

[20] = test system: AcoR/P_H16_RS19445 acetoin biosensor (pEH052); experiment: relative induction of RFP reporter vs primary effector; higher = stronger activation
Protocol: (§2)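 Orthogonality screen of 21 primary inducers against 21 transcription factor/inducible promoter–mRFP biosensors in C. necator H16 in minimal medium, robotic 96-well format, 5 mM inducer, 30 °C. OD-normalised RFP fluorescence was read 6 h later and expressed as relative induction (%) = 100 × (FL compound − FL uninduced)/(FL primary inducer − FL uninduced); mean of n=4. Cognate pairs (100% by definition) omitted.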

[21] = test system: AraC/P_araBAD L-arabinose biosensor (pEH176); experiment: as above
Protocol: as §2

[22] = test system: BadR/P_H16_RS27200 cyclohexanecarboxylate biosensor (pEH159); experiment: as above
Protocol: as §2

[23] = test system: BenM/P_H16_RS09790 benzoate biosensor (pEH148); experiment: as above
Protocol: as §2

[24] = test system: FdsR/P_H16_RS03165 formate biosensor (pEH134); experiment: as above
Protocol: as §2

[25] = test system: GabR/P_H16_RS23655 GABA biosensor (pEH256); experiment: as above
Protocol: as §2

[26] = test system: HpdA/P_H16_RS24175 L-tyrosine biosensor (pEH158); experiment: as above
Protocol: as §2

[27] = test system: NahR/P_H16_RS08125 salicylate biosensor (pEH042); experiment: as above
Protocol: as §2

[28] = test system: OapR/P_H16_RS01330 beta-alanine biosensor (pEH147); experiment: as above
Protocol: as §2

[29] = test system: PcaQ/P_H16_RS30145 3,4-dihydroxybenzoate biosensor (pEH161); experiment: as above
Protocol: as §2

[30] = test system: PhgR/P_H16_RS05530 phenylglyoxylate biosensor (pEH155); experiment: as above
Protocol: as §2

[31] = test system: SauR/P_H16_RS13695 sulfonatoacetate biosensor (pEH157); experiment: as above
Protocol: as §2

[32] = test system: TtdR/P_H16_RS10665 tartrate biosensor (pEH083); experiment: as above
Protocol: as §2

[33] = test system: XdhR/P_H16_RS05055 xanthine biosensor (pEH154); experiment: as above
Protocol: as §2

[34] = test system: heterologous L-rhamnose-inducible system; experiment: as above
Protocol: as §2

[35] = test system: heterologous acrylate-inducible system; experiment: as above
Protocol: as §2

[36] = test system: heterologous cumate-inducible system; experiment: as above
Protocol: as §2

[37] = test system: heterologous itaconate-inducible system; experiment: as above
Protocol: as §2
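Wherever relative induction of RFP reporter vs primary effector (background-corrected) is given: RFP excited at 585 nm with emission read at 620 nm, culture medium blanks subtracted from fluorescence and absorbance prior to normalisation.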

NCC(=O)O [glycine]
relative induction of RFP reporter [1]: -0.038%
relative induction of RFP reporter [2]: -0.0181%
relative induction of RFP reporter [3]: 0.0164%
relative induction of RFP reporter [4]: -5.21%
relative induction of RFP reporter [5]: 0.401%
relative induction of RFP reporter [6]: -0.178%
relative induction of RFP reporter [7]: 0.211%
relative induction of RFP reporter [8]: 0.0163%
relative induction of RFP reporter [9]: -0.454%
relative induction of RFP reporter [10]: 0.00408%
relative induction of RFP reporter [11]: -0.415%
relative induction of RFP reporter [12]: -0.384%
relative induction of RFP reporter [13]: 0.0965%
relative induction of RFP reporter [14]: 0.812%
relative induction of RFP reporter [15]: -0.0501%
relative induction of RFP reporter [16]: 0.0153%
relative induction of RFP reporter [17]: -0.252%
relative induction of RFP reporter [18]: 0.354%
relative induction of RFP reporter [19]: 0.274%

CCC(=O)O
relative induction of RFP reporter [6]: 0.144%

Nc1ccccc1C(=O)C[C@H](N)C(=O)O [L-kynurenine]
relative induction of RFP reporter [20]: -1.84%
relative induction of RFP reporter [21]: -0.00708%
relative induction of RFP reporter [22]: -0.604%
relative induction of RFP reporter [23]: -0.0309%
relative induction of RFP reporter [24]: -4.32%
relative induction of RFP reporter [25]: -1.24%
relative induction of RFP reporter [26]: 0.183%
relative induction of RFP reporter [27]: 0.00391%
relative induction of RFP reporter [28]: 0.521%
relative induction of RFP reporter [29]: -0.136%
relative induction of RFP reporter [30]: -0.296%
relative induction of RFP reporter [31]: 0.00419%
relative induction of RFP reporter [32]: -0.312%
relative induction of RFP reporter [33]: -0.483%
relative induction of RFP reporter [34]: -0.00942%
relative induction of RFP reporter [35]: -1.79%
relative induction of RFP reporter [36]: -0.886%
relative induction of RFP reporter [37]: -0.412%

C[C@@H](O)C(=O)O [D-lactate]
relative induction of RFP reporter [1]: -2.25%
relative induction of RFP reporter [2]: -0.0311%
relative induction of RFP reporter [3]: -0.0413%
relative induction of RFP reporter [4]: -1.67%
relative induction of RFP reporter [5]: -2.02%
relative induction of RFP reporter [6]: -0.134%
relative induction of RFP reporter [7]: 0.0968%
relative induction of RFP reporter [8]: -0.00031%
relative induction of RFP reporter [9]: -0.533%
relative induction of RFP reporter [10]: -0.113%
relative induction of RFP reporter [11]: -0.587%
relative induction of RFP reporter [12]: -0.462%
relative induction of RFP reporter [13]: 0.0141%
relative induction of RFP reporter [14]: 0.347%
relative induction of RFP reporter [15]: -0.947%
relative induction of RFP reporter [16]: 0.0109%
relative induction of RFP reporter [17]: -0.802%
relative induction of RFP reporter [18]: -1.93%
relative induction of RFP reporter [19]: 0.366%

N[C@@H](Cc1ccc(O)cc1)C(=O)O [L-tyrosine]
relative induction of RFP reporter [20]: -2.55%
relative induction of RFP reporter [21]: 0.00497%
relative induction of RFP reporter [22]: 0.136%
relative induction of RFP reporter [23]: -0.0654%
relative induction of RFP reporter [24]: -2.95%
relative induction of RFP reporter [25]: -2.3%
relative induction of RFP reporter [27]: 0.00647%
relative induction of RFP reporter [28]: -1.24%
relative induction of RFP reporter [29]: 0.392%
relative induction of RFP reporter [30]: -0.239%
relative induction of RFP reporter [31]: 0.00275%
relative induction of RFP reporter [32]: 1.67%
relative induction of RFP reporter [33]: -1.38%
relative induction of RFP reporter [34]: 0.00824%
relative induction of RFP reporter [35]: -2.03%
relative induction of RFP reporter [36]: -2.72%
relative induction of RFP reporter [37]: 0.264%
